The full list was thinned out, with hits kept by preference.
TTR transcr act: TTR transcription activators in neuroblastoma reporter cells, primary screen, cell-based, luminescence, SH-SY5Y, TTR promoter Gaussia luciferase; AID 1117267, 2014; activation, % at 16.7 µM; 1.3% of 92,000 active; 100% = recombinant luciferase protein wells;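 active = activation above the mean of all tested compounds plus 3 SD, cut at about 9.5% in these data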;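 also: cells exposed to compounds for one day before reading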
HuH7 TTR inh: TTR promoter reporter inhibitors in hepatoma cells, counter-screen for TTR transcription activator project, cell-based, luminescence, HuH7 hepatoma | shares compounds with TTR transcr act | HuH7 TTR promoter-Gaussia luciferase reporter | inhibition, % at 16.7 µM | 4% of 1,100 active;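 active = average inhibition above the solvent-only control wells' mean plus 3 SD, cut at about 15% in these data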;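 also: inhibitors lower well luminescence so higher value means more inhibition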
TTR up confirm: TTR transcription activators, retest, confirmation, cell-based, luminescence, SH-SY5Y, triplicate; shares compounds with TTR transcr act; SHSY5Y TTR promoter Gaussia luciferase; 100% = purified Lucia enzyme wells, no cells; activation, % at 16.7 µM; 1,100 tested, under 10 active; AID 1117280, 2014;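 active = mean activation above a set limit taken from the earlier primary screen, cut at about 11% in these data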
Large screens that a line does not name were inactive (follow-up assays come after a bar, where shown).

Cc1cccc(NC(=O)CCCSc2nc3ccccc3[nH]2)c1	none
CN(C)S(=O)(=O)c1cccc(NC(=O)COC(=O)c2c[nH]c(=O)[nH]c2=O)c1	none
CC(=O)c1cnc2cc(-c3cccc(Br)c3)nn2c1C	TTR transcr act 9.7 | HuH7 TTR inh inactive | TTR up confirm inactive
CC1(C)C=Cc2ccc(O)c(C(=O)/C=C/c3ccccc3)c2O1	none
CCn1cc(Cl)c(C(=O)Nc2ccc(OC)c(OC)c2)n1	none
O=C(NC1CCCCC1)C12CC3CC(C1)CC(n1cncn1)(C3)C2	TTR transcr act 13 | HuH7 TTR inh inactive | TTR up confirm inactive
CSc1ccccc1NC(=O)CN(C)CC(=O)Nc1ccc(Cl)cc1F	none
C=CCN(C(=O)[C@@H](CCCC)[C@@H](O)c1ccc(C(C)=O)cc1)c1ccccc1	none
CCCC[C@H]1C2CC(OC(=O)Nc3ccccc3OC)C(C2)[C@H]2CCCCN21 (some centres undefined)	none
O=C(NCc1ccccc1)c1ccc(CO)cc1	none
N#Cc1ccc(Cn2ccc3ccc(-c4ccc5ccn(Cc6ccccc6)c5c4)cc32)cc1	none
O=S(=O)(N/N=C/c1cccc(OC2CSC2)c1)c1ccccc1	none
CCN1CCN(S(=O)(=O)c2cccc3nsnc23)CC1	none
Cc1ccc2nc(SCC(=O)Nc3ccc(C)c(Cl)c3)nc(=O)n2c1	none
CCCCc1ccc2nc(NC(=O)c3ccco3)sc2c1	none
CC(C)Cc1cc(C(=O)NCCCN2CCOCC2)no1	TTR transcr act 11 | HuH7 TTR inh inactive | TTR up confirm inactive
Cc1ccc(/C=C/C2=NN(Cc3ccc(Cl)c(Cl)c3)C(=O)CC2)cc1	TTR transcr act 13.3 | HuH7 TTR inh inactive | TTR up confirm inactive
CO[C@H]([C@H](C)/C=C/N(C)C=O)[C@@H](C)C(=O)CC[C@H](C)[C@H](O)[C@H](C)[C@H]1OC(=O)/C=C/C(C)=C/C[C@H](O)C[C@@H]2C=CC[C@@H](C[C@H](OC)C(C)(O)[C@@H](OC)C[C@@H](OC)[C@@H]1C)O2 (some centres undefined)	none
COc1ccc(C(=O)CSc2ccc(-c3ccccc3)nn2)cc1	none
Cc1nn2cc(-c3cccc(Cl)c3)cnc2c1Cl	none
O=C1CCC(NC(=O)Cc2ccccc2)C(=O)N1 (centres undefined)	none
COc1ccc2cc(C(C)=O)c(=O)oc2c1	none
O=C(NCc1ccccc1)NC12CC3CC(CC(C3)C1)C2	none
O=S(=O)(N/N=C/c1ccc(OC2CSC2)cc1)c1ccccc1	TTR transcr act 12 | HuH7 TTR inh inactive | TTR up confirm inactive
COc1ccc(NC(=O)CSc2nc3c(c(=O)n2-c2ccc(F)cc2)SCC3)c(OC)c1	TTR transcr act 15 | HuH7 TTR inh inactive | TTR up confirm inactive
N#Cc1ccc(Cn2ccc3ccc(-c4ccc5ccn(C(=O)c6ccccc6)c5c4)cc32)cc1	none
COC(=O)[C@]12CCCCC=C1N(Cc1ccc(OC)cc1)C(=O)[C@@H]2CC(=O)NCCCN1CCCC1=O	none
O=C(NC1CCCCN(Cc2ccc(Cl)cc2)C1=O)c1ccc2ccccc2c1 (centres undefined)	none
O=C(NCCCc1ccccc1)[C@H](Cc1c[nH]c2ccccc12)NC1(C(=O)NCCc2c[nH]c3ccccc23)CCOCC1	none
O=C(O[C@H]1CC[C@@]23CCCN2C(=O)CCC[C@H]3C1)N1CCN(c2ccccc2)CC1	none
CCOC(=O)[C@]12CCCC=C1N(Cc1ccc(OC)cc1)C(=O)[C@@H]2CC(=O)N1CCSCC1	none
Cc1cc(-c2ccccc2)nc(-c2ccccc2)c1C	TTR transcr act 19 | HuH7 TTR inh inactive | TTR up confirm inactive
O=C1CC(c2ccccc2)CC(=O)N1c1ccccc1	none
O=C(N/N=C/C=C/c1ccccc1)c1cccnc1	none
CC(C)Cn1cnc2c1c(=O)n(CC(=O)N(C)C)c(=O)n2Cc1ccccc1	none
O=C(C[C@H]1C[C@@H]2c3cc(NC(=O)c4ccc5c(c4)OCO5)ccc3O[C@@H]2[C@H](CO)O1)NCc1cc(F)ccc1F	TTR transcr act 17 | HuH7 TTR inh inactive | TTR up confirm inactive
O=C(NNS(=O)(=O)c1ccc(F)cc1F)c1csc(-c2cccnc2)n1	TTR transcr act 19.3 | HuH7 TTR inh inactive | TTR up confirm inactive
C[C@@H]1CCCCCCCCC(=O)OCCN(C(=O)OC(C)(C)C)[C@H](C)CCCCCCCCC(=O)OCCN(C(=O)OC(C)(C)C)[C@H](C)CCCCCCCCC(=O)OCCN(C(=O)OC(C)(C)C)[C@H](C)CCCCCCCCC(=O)OCCN1C(=O)OC(C)(C)C	TTR transcr act 19
Cn1cnc([N+](=O)[O-])c1Sc1ncnc2nc[nH]c12	none
C/C(=N\NC(=O)c1cccs1)c1cccnc1	TTR transcr act 9.9 | HuH7 TTR inh inactive | TTR up confirm inactive
c1ccc(-c2nn(Cc3ncco3)c3ccccc23)cc1	none
O=C(NCCc1ccccc1)OCc1cn(-c2ccc(F)cc2)nn1	none
COc1cccc(C(=O)COc2ccccc2N2C(=O)C3C4C=CC(C4)C3C2=O)c1 (centres undefined)	none
O=C(OCCCCSc1nnc(-c2cccc3ccccc23)o1)c1ccc(F)cc1	none
COC(=O)[C@]12C[C@H](CC(=O)NCc3ccc(C)o3)C(=O)N(Cc3ccco3)C1=C[C@H](C1CCCC1)O[C@@H]2C	none
CCCCN1CCS(=O)(=O)N(Cc2ccc(Cl)cc2)C(C(=O)OC)C1 (centres undefined)	none
CCOCCCNC(=O)Cn1cnc2c(cnn2-c2ccc(F)cc2)c1=O	none
Cc1cccc(C)c1NC(=O)C(c1ccncc1)n1c(=O)c(-c2cc3ccccc3[nH]2)nc2ccccc21 (centres undefined)	none
Cc1ccc(C(=O)NC2CCCCN(Cc3ccc(Cl)cc3)C2=O)c(C)c1 (centres undefined)	none
CCOC(=O)C1=C[C@@H](C(C)C)N(S(=O)(=O)c2ccc([N+](=O)[O-])cc2)[C@H]1c1ccccc1	none
O=C(CSc1nnc(Cc2ccccc2)o1)N1CCc2ccccc21	none
O=C(COC(=O)c1ccc(O)cc1)Nc1ccc(N2CCCCC2)cc1	none
O=C(OCc1ccccc1F)c1cc2ccccc2cc1O	TTR transcr act 10.7 | HuH7 TTR inh inactive | TTR up confirm inactive
NC(=O)c1nc(-c2ccccc2)c(-c2ccccc2)[nH]c1=O	none
C[C@@H]1CN([C@H](C)CO)C(=O)c2cc(NS(=O)(=O)c3ccccc3)ccc2O[C@@H](C)CCCCO[C@@H]1CN(C)Cc1ccc(Cl)c(Cl)c1	none
CCOC(=O)CSc1nc(C)[nH]c1[N+](=O)[O-]	TTR transcr act 10.4 | HuH7 TTR inh inactive | TTR up confirm inactive
CC(C)C[C@H]1CN=C(Nc2ccccc2)N1CC(C)C	none
CCOC(=O)c1cc(/C(C)=N/OC(=O)c2ccc(Cl)cc2)on1	TTR transcr act 9.8 | HuH7 TTR inh inactive | TTR up confirm inactive
CC1CCN(c2c(NCC3CCC(C(=O)NCCc4ccccc4)CC3)c(=O)c2=O)CC1 (centres undefined)	none
